Bioassay records: PubChem, National Center for Advancing Translational Sciences (NCATS)
G9a inh – blocks human histone lysine methyltransferase G9a; Q96KQ7; G9a H3K9 monomethylation, AlphaScreen, 2 h; Potency, µM (highest dose often 102 µM), for inactives: top-dose activity, negative = inhibition, usual class: inhibitors; 8.8% of 350,000 active; AID 504332; further: on the % scale 0 is the no-effect control and ±100 the full control effect; nearly all actives have a fitted effect of over 75% in size
Target sequence (Q96KQ7 913-1193 limits assumed): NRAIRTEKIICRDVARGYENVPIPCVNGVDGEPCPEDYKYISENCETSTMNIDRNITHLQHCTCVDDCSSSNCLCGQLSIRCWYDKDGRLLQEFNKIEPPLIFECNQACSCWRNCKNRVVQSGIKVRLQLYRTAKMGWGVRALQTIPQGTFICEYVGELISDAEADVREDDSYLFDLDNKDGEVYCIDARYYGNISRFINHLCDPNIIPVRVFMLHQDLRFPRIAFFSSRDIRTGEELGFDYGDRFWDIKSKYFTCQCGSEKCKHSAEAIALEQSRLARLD
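Signal arises when biotinylated H3K9 peptide, once monomethylated, bridges streptavidin donor and antibody-captured acceptor beads. Enzyme at 20 nM was preincubated 15 min with test compounds; peptide 500 nM and SAM 20 uM then reacted for 2 h.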
HP1b chromo inh – inhibitors of HP1-beta chromodomain binding to methylated histone tails. AlphaScreen HP1-beta / biotin-H3K9me3 peptide binding. Potency, µM (doses to about 114 µM), for inactives: top-dose activity change, negative = inhibition, actives largely listed as inhibitors. 0.56% of 390,000 active. P83916. AID 540317; further: nearly all actives have a fitted effect of over 70% in size
Target sequence (P83916 whole entry, looked up): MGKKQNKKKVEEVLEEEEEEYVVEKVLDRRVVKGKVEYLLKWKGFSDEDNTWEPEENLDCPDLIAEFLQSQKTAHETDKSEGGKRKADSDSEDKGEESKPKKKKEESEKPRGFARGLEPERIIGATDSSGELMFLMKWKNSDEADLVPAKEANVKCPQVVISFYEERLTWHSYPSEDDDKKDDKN
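HP1-beta protein (50 nM final) preincubated 30 min at room temperature with biotinylated H3(1-18)K9me3 peptide (50 nM) in PBS pH 7.4, 0.01% Tween-20, then compound added for 30 min. AlphaScreen streptavidin donor/nickel chelate acceptor beads (10 ug/mL final), 30 min dark, luminescence read.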
JMJD2A Tudor inh – blocks the human JMJD2A Tudor domain. Potency, µM (titrated, usually from 114 µM), for inactives: at the top dose activity change, negative = inhibition, hits mostly inhibitors. AlphaScreen JMJD2A-Tudor / H3K4me3 peptide binding. 4.4% of 390,000 active. O75164. AID 504339; further: on the % scale 0 is the no-effect control and ±100 the full control effect; nearly all actives have a fitted effect of over 50% in size
TDP1 inh – blocks human tyrosyl-DNA phosphodiesterase 1; Q9NUW8; recombinant TDP1, AlphaScreen DNA substrate cleavage; Potency, µM (series often up to 130 µM), inactives show at the top dose activity change, negative = inhibition, most hits filed as inhibitors; 0.28% of 350,000 active; AID 485290; further: on the % scale 0 is the no-effect control and ±100 the full control effect; nearly all actives have a fitted effect of over 40% in size
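Signal: AlphaScreen proximity between streptavidin donor and anti-FITC acceptor beads on intact substrate. Reaction: Tdp1 1 nM, substrate 15 nM final, 5 min RT after 15 min compound preincubation.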
BAZ2B block – inhibitors of human BAZ2B bromodomain. Q9UIF8. AlphaScreen BAZ2B-H3K14Ac peptide displacement. Potency, µM (doses to about 114 µM), without a hit: at the top dose activity change, negative = inhibition, actives largely listed as inhibitors. 4.4% of 360,000 active; further: on the % scale 0 is the no-effect control and ±100 the full control effect; nearly all actives have a fitted effect of over 60% in size
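Inhibition is scored as reduced AlphaScreen emission. The BAZ2B/b-H3(5-23)K14Ac complex (50 nM each) in PBS pH 7.4, 0.01% Tween-20 meets compound (up to 110 uM) for 30 min at RT before bead addition.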
Sfp PPTase inh – inhibitors of Bacillus subtilis Sfp phosphopantetheinyl transferase; Biochemical Sfp PPTase activity, qHTS; Potency, µM, without a hit: largest response in the series, negative = inhibition, usual class: inhibitors; 3.5% of 310,000 active;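 further: the enzyme is Sfp with the accession as filed and its product quenches rhodamine fluorescence; 0% = enzyme reaction without inhibitor and -100% = no enzyme wells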
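Fluorescence-quenching assay with 15 nM Sfp, 5 uM rhodamine-CoA and 12.5 uM BHQ-2-labelled ybbR peptide in pH 7.6 Hepes/MgCl2 buffer. Enzyme was pre-incubated with compound for 15 min at room temperature. Rate was taken from the 30-min fluorescence change (525/598 nm).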
* = called active by the depositor; ? = inconclusive; / = not tested or not shown; [ ] = another dose, or the depositor's remark. Shown are actives, neighbours in structure and some others; about 12% of the full set was active somewhere. The call rests on the fitted dose curve; in most records, active means well fitted curve in the direction sought with a large enough effect; inconclusive means small, poorly fitted or top-dose-only effect, or another doubt; inactive means no such curve, though single readings can be large; an effect the other way counts as inactive or inconclusive. Potency means the concentration at half of the fitted maximal effect.

SMILES	G9a inh	HP1b chromo inh	JMJD2A Tudor inh	TDP1 inh	BAZ2B block	Sfp PPTase inh
CCOCCCNCC(=O)Nc1cc(S(=O)(=O)N2CCOCC2)ccc1N1CCOCC1	/	31%	-12%	0%	/	/
CCOC(=O)c1[nH]n(-c2ccc(Cl)cc2)c(=O)c1C	?	?	71µM*	-2%	?	-18%
CCN(CC)CCN(C(=O)C1=COCCO1)c1nc2cc3c(cc2s1)OCO3	0%[59 µM]	37%	-11%	0%	-27%	3%
O=C(COC(=O)c1cnccn1)Nc1cccc(F)c1	/	47%	-2%	2%	/	/
CC(C)C(=O)N1CCN(c2nc(-c3ccc(Cl)cc3)cs2)CC1	?	14%	-18%	0%	-22%	12%
CCN(CC)c1ccc(NC(=O)c2sc3ccccc3c2Cl)cc1	5µM*	?	11µM*	7%[12.3 µM]	11µM*	/
Cc1c(C)n(CC(O)CN(CCO)CCO)c2ccccc12 (centres undefined)	-12%[59 µM]	1%	?	7%	-32%	11%
S=c1[nH]nc(-c2ccccn2)n1/N=C/c1cccc2ccccc12	0.4µM*	?	5.6µM*	11%	28µM*	-12%
Cn1c(Cn2nnc3ccccc32)nnc1SCC(=O)c1ccc(F)cc1	35µM*	22%	45µM*	-1%	-6%	?
COc1ccc(N(CC(=O)NCCSC2CCCCC2)S(=O)(=O)c2ccccc2)cc1OC	/	12%	-14%	2%	-1%	19%
S=C(c1ccc(Br)cc1)N1CCCC1	45µM*	11%	0%	/	-4%	-11%
CCN1C(=O)c2ccccc2Sc2ccc(NC(=O)Nc3cc(C)cc(C)c3)cc21	-38%[59 µM]	20%	-5%	6%	-4%	/
COc1ccc(CN2CCNC(=O)C2CC(=O)NC2CCCCCCC2)cc1OC (centres undefined)	-6%	26%	-13%	6%	-24%	1%
Cc1cccc(NC(=S)Nn2cnnc2)c1C	/	6%	-10%	3%	?	10µM*
CC(O)[C@H]1CC[C@H]2[C@@H]3CC[C@H]4C[C@H](O)CC[C@]4(C)[C@H]3[C@H](O)C[C@]12C (some centres undefined)	19%[12.7 µM]	4%	-34%	/	13%	/
CCOC(=O)c1c(NC=O)sc2c1CCC2	-44%	4%	0%	9%	0%	10%
CSCC[C@H](NC(=O)C1CCN(S(=O)(=O)c2ccc(C)cc2C)CC1)c1nc2ccccc2[nH]1	/	17%	-26%	3%	/	/
O=C1C=C(O)CC(c2ccco2)C1 (centres undefined)	?	-34%	56µM*	/	?	14%
O=S(=O)(c1ccc(F)cc1)N1CCC(Oc2ccc(-n3cnnn3)cc2)CC1	-1%[59 µM]	25%	-13%	-2%	0%	/
CCOc1ccccc1NC(=S)Nn1cnnc1	1.8µM*	?	50µM*	7%	?	7.1µM*
CNCc1ccccc1OCc1ccccc1F	-37%	32%	-10%	-2%	-12%	15%
C=C(C)Cn1c(SCC(=O)N/N=C/c2ccccc2)nc2ccccc2c1=O	11%[59 µM]	13%	-10%[57.1 µM]	8%	-1%	79µM*
COc1cc2cc(CCOC(=O)c3ccc(C#N)cc3)oc(=O)c2cc1OC	10%[0.501 µM]	61%	-12%	1%	1%	/
O=C(O)c1cc(N2CCCC2)ccn1	/	-5%	3.2µM*	/	/	/
Cc1[nH]c2ccccc2c1N=Nc1c(C)n(C)n(-c2ccccc2)c1=O	40µM*	11%	-34%	6%	?	1%
SMILES	G9a inh	HP1b chromo inh	JMJD2A Tudor inh	TDP1 inh	BAZ2B block	Sfp PPTase inh
CC(=O)Nc1cccc(NC(=O)Cc2cccs2)c1	79µM*	20%	-25%	-5%	?	2%
O=C(C[n+]1ccccc1)N/N=C/c1cc(Br)ccc1F	-3%[12.7 µM]	28%	?	-1%	71µM*	/
COc1cc(CCN2C(=O)N[C@@H](CCc3ccccc3)C(C(C)=O)=C2C)cc(OC)c1OC	-40%	40%	-10%	9%	-24%	-2%
O=C(Nc1nnc(-c2cccs2)s1)C1CC1	22µM*	16%	-14%	-2%	-4%	-48%
COc1ccc(NCC(=O)N/N=C2\CCCC(C)C2)cc1 (centres undefined)	22%[59 µM]	27%	-18%	7%	-9%	1%
COc1ccccc1N1CCN(C(=O)Cn2c(=O)oc3cc(S(=O)(=O)N4CCCC4)ccc32)CC1	-4%	59%	-11%	/	-7%	-4%
NC(=S)n1[nH]c(-c2ccc([N+](=O)[O-])cc2)c(N=Nc2cccc([N+](=O)[O-])c2)c1=O	11µM*	?	45µM*	?	40µM*	-41%
NNc1ccc(Cl)nn1	/	79µM*	8.9µM*	0%	20µM*	45µM*
COc1ccc(S(=O)(=O)Nc2cccc(-c3ccc(N4CCCCCC4)nn3)c2)c(OC)c1	45µM*	14%	-28%	1%	-14%	?
CCCCCCCCCCCCOCCOCCOCCOCCO	19%[59 µM]	/	/	3%	/	4%
CCCCn1c(N)c(N(CC(C)C)C(=O)C2=NN(c3cc(C)ccc3C)C(=O)CC2)c(=O)[nH]c1=O	?	28%	-17%	-1%	10%	/
O=C(NC(=S)Nc1ccccc1[N+](=O)[O-])c1ccccc1	25µM*	?	?	/	-18%	28µM*
CCC1CCCCN1Cc1nc(Cc2ccccc2Cl)no1 (centres undefined)	99%	35%	12%	1%	11%	10%
Oc1c(Br)cc(C=Nc2ccc3nc(-c4ccccc4)[nH]c3c2)c(O)c1Br	28µM*	-16%	?	3%	40µM*	56µM*
O=S(=O)(O)c1ccc(NN=Cc2ccccc2O)cc1	/	1%[57 µM]	100µM*	/	/	/
Cc1cc(C)n(C(=O)CSc2nnc(SCC(=O)n3nc(C)cc3C)s2)n1	79µM*	25%	-26%	-6%	22%	-15%
O=C(Nc1ccccc1Cl)C(=O)c1cn(CC(=O)N2CCOCC2)c2ccccc12	/	3%[57 µM]	-4%	0%	18%	23%
Cc1cc(C(=O)NCCN2C(=O)S/C(=C\c3cccs3)C2=O)ccc1[N+](=O)[O-]	-13%[59 µM]	16%	-14%	1%	-31%	35µM*
C[N+]1=C(/C=C/Nc2ccccc2Cl)C(C)(C)c2ccccc21	7.9µM*	-21%	?	9%	-34%	-15%
